Reference: PubChem BioAssay (EPA / NIEHS)
Calls of active or inactive are those of the source. How the source made its calls: active means hit-call score of the fitted dose curve at least 0.9, where 1 is the maximum; inactive means score below 0.9.

read-out: not listed separately; test: BSK_SAg_PBMCCytotoxicity: PBMC Cytotoxicity Assessment in the BioMAP Diversity Plus: SAg Assay (AID 2283093); details: primary human HUVEC with PBMC;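 further: PBMC viability measured as Alamar Blue reduction fluorescence at 546/580 nm; fitted both ways against DMSO so a hit may be loss or gain of signal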;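 on AC50: PBMC superantigen activated with SEB plus TSST-1 one hour after compound addition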
Method in brief: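 Human umbilical vein endothelial cells co-cultured with PBMC; PBMC (75,000/well) pre-treated with compound 1 h, then activated with SEB and TSST-1 (20 ng/mL final each) for 90 h. Alamar Blue added 6 h, fluorescence 546/580 nm; bidirectional fit versus DMSO.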

| Structure (SMILES) | outcome | AC50 |
| --- | --- | --- |
| CCOCCOCCOCCO | inactive |  |
| Cc1ccc(N)cc1O |  | 9.99 µM (active) |
| CNS(=O)(=O)c1cc(C(=O)N2CCC(CCN3C4CCC3CC(n3c(C)nc5ccccc53)C4)(c3cccc(F)c3)CC2)c(Cl)cc1F (stereo not given) |  | 12.6 µM (active) |
| O=C(OC[C@H]1O[C@@H](OC(=O)c2cc(O)c(O)c(OC(=O)c3cc(O)c(O)c(O)c3)c2)[C@H](OC(=O)c2cc(O)c(O)c(OC(=O)c3cc(O)c(O)c(O)c3)c2)[C@@H](OC(=O)c2cc(O)c(O)c(OC(=O)c3cc(O)c(O)c(O)c3)c2)[C@@H]1OC(=O)c1cc(O)c(O)c(OC(=O)c2cc(O)c(O)c(O)c2)c1)c1cc(O)c(O)c(OC(=O)c2cc(O)c(O)c(O)c2)c1 | inactive |  |
| O=C1CCC(N2C(=O)c3ccccc3C2=O)C(=O)N1 (stereo not given) | inactive |  |
| O=C(O)c1cccc(Oc2ccccc2)c1 | inactive |  |
| C=CCCCCCCCCC(=O)O | inactive |  |
| On1ccccc1=S |  | 18.2 µM (active) |
| COC(=O)c1c(Cl)c(Cl)c(C(=O)OC)c(Cl)c1Cl | inactive |  |
| Cn1c(=O)cc(Oc2ccc(F)cc2F)c2cnc(NCC(C)(C)O)nc21 | inactive |  |
| COc1ccc(-n2nc(C(F)F)cc2-c2ccc(S(C)=O)cc2)cc1 (stereo not given) | inactive |  |

read-out: Interleukin-8 (IL8), CXCL8 (gene 3576); test: BSK_SAg_IL8: BioMAP Diversity Plus: SAg Assay for Interleukin-8 (IL8) Biomarker Activity (AID 2283094); details: primary human HUVEC with PBMC; actives raise or lower the signal
Method in brief: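 Human umbilical vein endothelial cells co-cultured with PBMC, stimulated with superantigen; IL-8 measured by ELISA 24 h after chemical dosing. Bidirectional fitting versus DMSO; SRB staining in parallel cultures tracks cytotoxicity.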

| Structure (SMILES) | outcome | AC50 |
| --- | --- | --- |
| CC(C)CCCCCCCOC(=O)CCCCC(=O)OCCCCCCCC(C)C | inactive |  |
| COc1cccc(-c2ccc(/C=C\CN3CCCCCC3)cc2Cl)c1 |  | 25 µM (active) |
| O=C(O)c1cccc(N(Cc2cccnc2)c2ccc(OC(F)F)c(OC(F)F)c2)c1 |  | 2.31 µM (active) |
| O=C(NS(=O)(=O)/C=C/c1ccccc1)c1ccc(F)cc1Cl | inactive |  |
| CC(C)CC(C)(O)C#CC(C)(O)CC(C)C (stereo not given) | inactive |  |
| NC(=O)NO | inactive |  |
| CNCc1ccc(NC(=O)c2c[nH]c3c2C(=O)CCC3)cc1 | inactive |  |
| CC[C@H](C)C(=O)O[C@H]1C[C@@H](C)C=C2C=C[C@H](C)[C@H](CC[C@@H]3C[C@@H](O)CC(=O)O3)[C@H]21 |  | 0.147 µM (active) |
| CC(C)c1cccc(C(C)C)c1N1C(=O)c2ccc(O)cc2C1=O | inactive |  |
| COc1ccc2sc(C(=O)Nc3nnn[nH]3)c(OC(C)C)c2c1 |  | 16.6 µM (active) |
| CCN(C(=O)c1cc(C)cc(OC[C@H](C)Nc2ccncc2)c1)C(C)C | inactive |  |
| O=c1[nH]c2ccc(S(=O)CCN3CCC(Cc4ccc(F)cc4)CC3)cc2o1 (stereo not given) | inactive |  |
| O=C(O)CC(O)C(=O)O (stereo not given) | inactive |  |
| CCCCCCc1ccc(O)cc1O |  | 24.4 µM (active) |
| COc1ccc(/C=C/S(=O)(=O)NC(=O)c2ccc(C)cc2Cl)cc1 | inactive |  |
| CCOc1cccc(-n2cc(C(=O)N3CCN(c4cc(C(=O)O)c5ccccc5c4)CC3)nc2-c2ccc(C)cc2)c1 |  | 11.4 µM (active) |
| Nc1ccc(Nc2ccccc2)cc1 |  | 8.78 µM (active) |
| O=C(O)c1cc(N=Nc2ccc(S(=O)(=O)Nc3ccccn3)cc2)ccc1O | inactive |  |
| CCOCCOCCOCCO | inactive |  |
| Cc1ccc(N)cc1O | inactive |  |
| CNS(=O)(=O)c1cc(C(=O)N2CCC(CCN3C4CCC3CC(n3c(C)nc5ccccc53)C4)(c3cccc(F)c3)CC2)c(Cl)cc1F (stereo not given) |  | 20 µM (active) |
| O=C(OC[C@H]1O[C@@H](OC(=O)c2cc(O)c(O)c(OC(=O)c3cc(O)c(O)c(O)c3)c2)[C@H](OC(=O)c2cc(O)c(O)c(OC(=O)c3cc(O)c(O)c(O)c3)c2)[C@@H](OC(=O)c2cc(O)c(O)c(OC(=O)c3cc(O)c(O)c(O)c3)c2)[C@@H]1OC(=O)c1cc(O)c(O)c(OC(=O)c2cc(O)c(O)c(O)c2)c1)c1cc(O)c(O)c(OC(=O)c2cc(O)c(O)c(O)c2)c1 |  | 10.2 µM (active) |
| O=C1CCC(N2C(=O)c3ccccc3C2=O)C(=O)N1 (stereo not given) | inactive |  |
| O=C(O)c1cccc(Oc2ccccc2)c1 | inactive |  |
| C=CCCCCCCCCC(=O)O | inactive |  |
| On1ccccc1=S | inactive |  |
| COC(=O)c1c(Cl)c(Cl)c(C(=O)OC)c(Cl)c1Cl | inactive |  |
| Cn1c(=O)cc(Oc2ccc(F)cc2F)c2cnc(NCC(C)(C)O)nc21 |  | 1.09 µM (active) |
| COc1ccc(-n2nc(C(F)F)cc2-c2ccc(S(C)=O)cc2)cc1 (stereo not given) |  | 2.09 µM (active) |
